Measured values as given in PubChem BioAssay (Tox21).
The source made the active and inactive calls. Unless noted, calls come from the whole dose curve; as a rule, active = well fitted curve in the direction sought with a large enough effect in the repeat runs; inconclusive = weak or mixed curves; inactive = no such curve, though single readings can be large; an effect the other way counts as inactive or inconclusive.

Tests used:
[1] = qHTS assay for small molecule agonists of the p53 signaling pathway (AID 651631; calls by dose curve; note: nearly all actives have a fitted effect of over 15% in size; note: potency is the fitted concentration of half-maximal effect)
Method in brief: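 Stably transfected HCT-116 cells (beta-lactamase behind p53 response elements) get compounds after a 5 h settling period; 16 h later at 37 °C, FRET substrate is loaded and fluorescence read after 2 h.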

[2] = qHTS assay for small molecules that induce genotoxicity in human embryonic kidney cells expressing luciferase-tagged ATAD5 (AID 651632); note: nearly all actives have a fitted effect of over 15% in size
Method in brief: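 Genotoxicity read-out via ATAD5-luciferase: HEK293T cells, 16 hr compound incubation at 37C, Amplite detection.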

[3] = qHTS assay for small molecule agonists of the p53 signaling pathway - cell viability (AID 651633; calls by dose curve;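 note: p53RE-bla HCT reporter cells with a stable beta-lactamase p53 reporter; nearly all actives have a fitted effect of over 30% in size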)
Method in brief: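 Viability counter-read: CellTiter-Glo luminescence (30 min, room temperature) in the same p53RE-bla plates. These plates had been exposed to compounds for 16 h at 37 C.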

[4] = qHTS assay for small molecules that induce genotoxicity in human embryonic kidney cells expressing luciferase-tagged ATAD5 - cell viability (AID 651634; calls by dose curve; note: nearly all actives have a fitted effect of over 25% in size)
Method in brief: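 Live-cell protease activity (CellTiter-Fluor, fluorescence) indicates viability. HEK293T cells with luciferase-tagged ATAD5; 15.5 hr compound treatment at 37C.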

[5] = qHTS assay for small molecule disruptors of the mitochondrial membrane potential - cell viability (AID 720634; calls by dose curve;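 note: human HepG2 liver cancer cells; nearly all actives have a fitted effect of over 20% in size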)
Method in brief: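 Human hepatoma HepG2 cells were treated for 1 hr with test chemicals, then given m-MPI dye and CellTiter-Glo. Cell viability reflects luminescence proportional to cellular ATP.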

[6] = qHTS assay to test for compound auto fluorescence at 590 nm (red) in HepG2 cells (AID 720674)
Method in brief: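 Red autofluorescence (Ex/Em 540/590 nm, Rose Bengal sodium equivalents) was measured in HepG2 cells, 2,000 per well in MEM plus 10% FBS, plated overnight at 37 C. Readings were taken 1 hr after adding 23 nL compound or DMSO, at 37 C and 5% CO2.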

[7] = qHTS assay to test for compound auto fluorescence at 535 nm (green) in HepG2 cells (AID 720675)
[8] = qHTS assay to test for compound auto fluorescence at 460 nm (blue) in HEK293 cells (AID 720678)
Method in brief: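 HEK293 cells (2,000 per well, medium with 10% dialyzed FBS) attached for 4-5 hr at 37C, then received compound and stood overnight at 37C, 5% CO2. Blue fluorescence was read at Ex/Em 405/460 nm and expressed relative to triamterene.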

[9] = qHTS assay to test for compound auto fluorescence at 590 nm (red) in HEK293 cells (AID 720679)
Method in brief: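 HEK293 cells (2,000/well, medium with 10% dialyzed FBS) attached for 4-5 hr at 37C, received 23 nL compound and were incubated overnight at 37C, 5% CO2. Red fluorescence was then read at 540/590nm Ex/Em, referenced to Rose Bengal sodium.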

[10] = qHTS assay to test for compound auto fluorescence at 535 nm (green) in HEK293 cells (AID 720680)
[11] = qHTS assay to test for compound auto fluorescence at 460 nm (blue) in HEK293 cell free culture (AID 720681)
Method in brief: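 Blue fluorescence (Ex 405/Em 460 nm, triamterene-equivalent) was read immediately after pin transfer of compound or DMSO into medium (DMEM, 10% FBS) without cells.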

[12] = qHTS assay to test for compound auto fluorescence at 535 nm (green) in HEK293 cell free culture (AID 720682)
Method in brief: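 Using fluorescein as calibrant, autofluorescence was quantified at 485/535 nm in cell-free DMEM containing 10% FBS after pintool addition of compound or vehicle.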

[13] = qHTS assay to test for compound auto fluorescence at 590 nm (red) in HEK293 cell free culture (AID 720683)
Method in brief: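 Red-channel autofluorescence of compounds in culture medium (DMEM, 10% FBS), no cells, measured at 540/590 nm. Rose Bengal sodium is the reference fluorophore for equivalence.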

[14] = qHTS assay to test for compound auto fluorescence at 590 nm (red) in HepG2 cell free culture (AID 720684)
Method in brief: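 Steps: dispense MEM/10% FBS medium, no cells; pin compound or DMSO vehicle; read red channel, Ex/Em 540/590 nm. Output given as Rose Bengal sodium equivalents.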

[15] = qHTS assay to test for compound auto fluorescence at 460 nm (blue) in HepG2 cell free culture (AID 720685)
Method in brief: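 Compound (23 nL) or DMSO pinned into cell-free MEM with 10% FBS; blue fluorescence read at 405/460 nm excitation/emission, expressed as auto-fluorescence equivalency to triamterene.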

[16] = qHTS assay to test for compound auto fluorescence at 535 nm (green) in HepG2 cell free culture (AID 720686)
[17] = qHTS assay to test for compound auto fluorescence at 460 nm (blue) in HepG2 cells (AID 720687)
Method in brief: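 Blue-channel autofluorescence (Ex/Em 405/460 nm, triamterene-equivalent) was measured after 1 hr compound exposure at 37 C, 5% CO2. Cells were HepG2, plated overnight at 37 C in MEM plus 10% FBS.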

[18] = biological target: Glucocorticoid receptor (Homo sapiens) (UniProt P04150); test: qHTS assay to identify small molecule agonists of the glucocorticoid receptor (GR) signaling pathway (AID 720691; active = well fitted activation curve with a large enough effect in the signal ratio in the repeat runs, not every such curve was filed as active; inconclusive = weak or mixed curves, or effect the other way; inactive = no such curve, though single readings can be large or run the other way; the % refers to the signal ratio; note: potency is the fitted concentration of half-maximal effect); details: GR-bla HeLa, beta-lactamase reporter ratio, 18 h; activation: at 62.4 µM (top of the series)
Method in brief: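 Beta-lactamase reporter activity, read as fluorescence intensity, was measured in GR-bla HeLa cells exposed to compounds for 18 h at 37 C and then loaded with LiveBLAzer B/G FRET substrate for 2 h at room temperature.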

[19] = biological target: Glucocorticoid receptor (Homo sapiens) (UniProt P04150); test: qHTS assay to identify small molecule antagonists of the glucocorticoid receptor (GR) signaling pathway (AID 720692; active = well fitted inhibition curve with a large enough effect in the signal ratio in the repeat runs, not every such curve was filed as active; inconclusive = weak or mixed curves, or effect the other way; inactive = no such curve, though single readings can be large or run the other way; the % refers to the signal ratio)
Method in brief: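 Fluorescence from cleaved LiveBLAzer B/G FRET substrate reports GRE-driven beta-lactamase in HeLa cells; compounds are tested against 5 nM dexamethasone (final) over 18 h at 37 C, substrate incubation 2 h at room temperature.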

Measured: Potency

Chain of Glucocorticoid receptor (Homo sapiens) (P04150 whole entry, looked up): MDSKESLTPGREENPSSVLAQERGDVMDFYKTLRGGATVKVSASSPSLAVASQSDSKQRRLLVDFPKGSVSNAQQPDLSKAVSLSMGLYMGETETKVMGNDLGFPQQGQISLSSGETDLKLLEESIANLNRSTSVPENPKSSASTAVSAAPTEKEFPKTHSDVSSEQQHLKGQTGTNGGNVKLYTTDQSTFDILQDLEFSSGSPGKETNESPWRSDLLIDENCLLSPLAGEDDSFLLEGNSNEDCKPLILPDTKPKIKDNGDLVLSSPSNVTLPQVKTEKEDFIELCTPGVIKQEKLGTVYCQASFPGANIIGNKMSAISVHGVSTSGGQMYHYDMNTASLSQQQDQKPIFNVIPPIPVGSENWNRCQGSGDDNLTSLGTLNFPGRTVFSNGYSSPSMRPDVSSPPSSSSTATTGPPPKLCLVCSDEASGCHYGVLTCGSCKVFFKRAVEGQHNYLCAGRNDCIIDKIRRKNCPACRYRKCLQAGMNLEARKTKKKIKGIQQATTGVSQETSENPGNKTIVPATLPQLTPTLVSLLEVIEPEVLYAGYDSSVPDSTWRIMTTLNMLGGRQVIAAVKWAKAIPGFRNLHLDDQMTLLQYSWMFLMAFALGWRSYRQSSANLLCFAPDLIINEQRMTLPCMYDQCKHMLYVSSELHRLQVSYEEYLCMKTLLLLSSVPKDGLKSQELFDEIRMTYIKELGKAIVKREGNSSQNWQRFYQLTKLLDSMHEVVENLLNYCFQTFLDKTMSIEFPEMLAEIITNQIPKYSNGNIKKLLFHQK

CC1(C)S[C@@H]2[C@H](NC(=O)C(C(=O)Oc3ccc4c(c3)CCC4)c3ccccc3)C(=O)N2[C@H]1C(=O)O (some centres not stated)
inactive: all assays above

CC(C)c1nc(N(C)S(C)(=O)=O)nc(-c2ccc(F)cc2)c1/C=C/C(O)CC(O)CC(=O)O (configuration not stated)
inactive: all assays above

CCC(C)[C@@H](N)C(=O)O (some centres not stated)
inactive: all assays above

Nc1nc2c(c(=O)[nH]1)N(C=O)C(CNc1ccc(C(=O)N[C@@H](CCC(=O)O)C(=O)O)cc1)CN2 (some centres not stated)
inactive: all assays above

CCCC(=O)O[C@]1(C(=O)COC(C)=O)CC[C@H]2[C@@H]3C[C@H](F)C4=CC(=O)C=C[C@]4(C)[C@@]3(F)[C@@H](O)C[C@@]21C
active: [18] 4.3 nM [inconclusive]
not listed: [19]
inactive: all other assays above

Cc1ncc(C[n+]2csc(CCOP(=O)(O)OP(=O)(O)O)c2C)c(N)n1
inactive: all assays above

O=c1[nH]cnc2[nH]cc(CN3CCCCC3)c12
inactive: all assays above

C[Se]CCC(N)C(=O)O (configuration not stated)
inactive: all assays above

Cc1cccc(C)c1N(CCCc1cccnc1)C(=O)C(C)N (configuration not stated)
not listed: [19]
inactive: all other assays above

Oc1cc(O)cc(O)c1
not listed: [19]
inactive: all other assays above

C=C1c2c(Cl)ccc(O)c2C(O)=C2C(=O)[C@]3(O)C(O)=C(C(N)=O)C(=O)[C@@H](N(C)C)[C@@H]3[C@@H](O)[C@H]12
not listed: [19]
inactive: all other assays above

COc1cc2c(cc1OC)CC(=O)N(CCCN(C)C[C@H]1Cc3cc(OC)c(OC)cc31)CC2
not listed: [19]
inactive: all other assays above

C=CCSSSCC=C
active: [1] 9.44 µM
inactive: all other assays above
